Sampled rows, rich in hits. Any-hit rate of the full collection: about 21%.
D3 antag: D3 dopamine receptor (human) antagonism; P35462; D3R cells, DiscoveRx beta-arrestin luminescence, antagonist mode; hits give low values; max response, negative = inhibition, %; 360,000 tested, 2.5% active; in the data active = max response below about -50%; inconclusive = no clear call, values can overlap the other calls; also: % is scaled to controls: 0 for no effect and ±100 for the full control effect
Target sequence (P35462 whole entry, looked up): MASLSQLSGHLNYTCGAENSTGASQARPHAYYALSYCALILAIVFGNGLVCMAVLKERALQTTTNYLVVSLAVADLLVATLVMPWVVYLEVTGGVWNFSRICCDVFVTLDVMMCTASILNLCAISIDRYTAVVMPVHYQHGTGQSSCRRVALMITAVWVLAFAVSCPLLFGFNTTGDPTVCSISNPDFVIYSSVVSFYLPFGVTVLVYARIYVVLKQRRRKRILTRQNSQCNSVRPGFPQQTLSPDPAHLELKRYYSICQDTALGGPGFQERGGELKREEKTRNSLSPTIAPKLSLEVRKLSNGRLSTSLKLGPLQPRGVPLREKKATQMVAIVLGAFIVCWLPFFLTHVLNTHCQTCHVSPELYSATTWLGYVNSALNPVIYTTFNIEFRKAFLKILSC
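Cells plated overnight at 1500 cells/well, then exposed to library compounds with dopamine controls for 90 minutes at 37 degrees C. DiscoveRx reagent added for 30–60 minutes at room temperature; luminescence read, quantitative HTS format.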
TDP1 cell CPT: DT40-hTDP1 cell growth loss with CPT | chicken DT40 Tdp1-/-;hTDP1 cells + 20 nM CPT, ATP luminescence, 48 h | Potency, µM (titrated, usually from 46.2 µM), for inactives: top-dose activity change, negative = growth inhibition, most hits filed as inhibitors | 420,000 tested, 12% active | AID 686979; also: potency is read from the fitted curve at half-maximal effect; % is scaled to controls: 0 for no effect and ±100 for the full control effect; nearly all actives have a fitted effect of over 55% in size
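Cell growth measured by CellTiter-Glo luminescence after a minimum 48 h, 37 C compound exposure with 20 nM CPT in Tdp1-knockout DT40 cells stably expressing hTDP1, seeded 400/well; qHTS titration format.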
DT40 TDP1 no CPT: qHTS for Inhibitors of human tyrosyl-DNA phosphodiesterase 1 (TDP1): qHTS in cells in absence of CPT; DT40 Tdp1-/- hTDP1 cells, no CPT, ATP luminescence, 48 h; Potency, µM (top dose mostly 46.2 µM), for the others: top-dose activity change, negative = growth inhibition, hits mostly inhibitors; 420,000 tested, 15% active; AID 686978, 2013; also: potency is read from the fitted curve at half-maximal effect; % is scaled to controls: 0 for no effect and ±100 for the full control effect; nearly all actives have a fitted effect of over 55% in size
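Readout: luminescence from CellTiter-Glo after 30 min in the dark at RT. Cells: DT40 Tdp1-/- with stable hTDP1, 400/well. Exposure: compounds alone, ≥48 hr, 37 °C.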
DRD3 agonist: agonists of human D3 dopamine receptor | D3R DiscoveRx beta-arrestin cells, luminescence, 90 min | max activation, % | P35462 | AID 652048 | 410,000 tested, 0.58% active; in the data active = max activation above about 30%; also: 0% is about no effect
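Cells at 1500/well, incubated overnight, then treated with pinned compounds (dopamine as control) for 90 min at 37 degrees C. DiscoveRx reagent added for 30 - 60 minutes at room temperature; luminescence read.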
ClpP mod: qHTS Assay for Activators of ClpP; 340,000 tested, 1.9% active; Potency, µM (top dose mostly 57.5 µM), for the others: at the highest dose activity change, negative = active; purified B. subtilis ClpP, FRET peptide cleavage, 20 min; ATP-dependent Clp protease proteolytic subunit (Bacillus subtilis (strain 168)), P80244; active = well fitted falling curve with a large enough effect; inconclusive = small, poorly fitted or top-dose-only effect; inactive = no such curve, though single readings can be large or run the other way; also: potency is read from the fitted curve at half-maximal effect; the source files actives as falling curves though it sought activators and does not explain the sign; nearly all actives have a fitted effect of over 65% in size
Target sequence (P80244 whole entry, looked up): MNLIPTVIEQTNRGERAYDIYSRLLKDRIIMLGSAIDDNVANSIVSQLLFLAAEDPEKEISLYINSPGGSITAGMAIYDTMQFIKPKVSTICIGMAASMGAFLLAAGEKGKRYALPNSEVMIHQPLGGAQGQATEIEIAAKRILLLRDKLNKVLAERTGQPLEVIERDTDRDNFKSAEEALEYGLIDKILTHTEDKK
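Buffer: 100 mM Tris/HCl pH8, 100 mM KCl, 0.05% low protease BSA, 2.5% glycerol, 0.01% Tween-20. ClpP 10 microg/mL final; 20 min RT; delta FRET normalized to ADEP and DMSO controls.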
IL-1B inflam inh: blocks inflammasome-driven IL-1 beta release; THP-1 LPS/ATP IL-1B secretion, AlphaLISA, 16 h; hits give low values; activity change, % at 57.5 µM; 360,000 tested, 4.7% active; in the data active = activity change below about -50%; inconclusive = mostly about -30% to -49%; also: % is scaled to controls: 0 for no effect and ±100 for the full control effect
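Secreted IL-1B measured by AlphaLISA bead assay after 16 h compound exposure of THP-1 cells; compounds (final up to 57.5 uM) added 1 h before LPS (250 ng/mL) and ATP (1.25 mM) stimulation; lower signal means less secretion.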
The depositor's hits bear a star; ! = repeats disagree. Unless noted, calls follow the shape of the dose curve; as a rule, active = well fitted inhibition curve with a large enough effect; inconclusive = small, poorly fitted or top-dose-only effect; inactive = flat fitted curve, though single readings scatter.

`COc1cc(O)c(C(C)=O)c(OC)c1` gave D3 antag 0, TDP1 cell CPT inconclusive, DT40 TDP1 no CPT inconclusive, DRD3 agonist -21, ClpP mod 1% and IL-1B inflam inh -13.
For Cc1ccc(NCC(=O)N/N=C\c2ccc[nH]2)cc1 the results were D3 antag 28, TDP1 cell CPT 6%, DT40 TDP1 no CPT -15%, DRD3 agonist 8 and IL-1B inflam inh 16.
Screening CCOc1ccc(NC(=O)CCNS(=O)(=O)c2ccc3c(c2)CC(C)N3C(C)=O)cc1 (centres undefined) returned D3 antag 9, TDP1 cell CPT 15µM*, DT40 TDP1 no CPT 23µM*, DRD3 agonist 5, ClpP mod 0% and IL-1B inflam inh 4.
Screening Cc1ccccc1NC(=O)CN1CCN(C)CC1 returned D3 antag 10, TDP1 cell CPT 6%, DT40 TDP1 no CPT -9%, DRD3 agonist 8, ClpP mod -1% and IL-1B inflam inh 6.
CC(=O)OC1CCC2(C)C(CCC3C4CC=C(C(C)=O)C4(C)OC(=O)CC32)C1 (centres undefined) was read as D3 antag -94*, TDP1 cell CPT 2.3µM*, DT40 TDP1 no CPT 2.1µM*, DRD3 agonist -14, ClpP mod 2% and IL-1B inflam inh -107*.
For CC12CC3(C)CC(C)(C1)CC(C(=O)NC1=NCCS1)(C2)C3 the results were D3 antag 6, TDP1 cell CPT 23µM*, DT40 TDP1 no CPT inconclusive, DRD3 agonist 0, ClpP mod 0% and IL-1B inflam inh 23.
For CCOC(=O)[C@]12CCCC=C1N(Cc1cccc3ccccc13)C(=O)[C@H](CC(=O)NCc1cccc(C(F)(F)F)c1)C2 the results were D3 antag 11, TDP1 cell CPT inconclusive, DT40 TDP1 no CPT inconclusive, DRD3 agonist 0, ClpP mod -6% and IL-1B inflam inh -5.
`COC(=O)c1c(SC)nc2ccccc2c1OCc1ccccc1C` gave TDP1 cell CPT inconclusive, DT40 TDP1 no CPT 13µM*, DRD3 agonist 32* and ClpP mod -5%.
`COc1cc(OC)nc(Oc2ccccc2C=O)n1` gave D3 antag 7, TDP1 cell CPT inconclusive, DT40 TDP1 no CPT inconclusive, DRD3 agonist -2 and IL-1B inflam inh -16.
`COc1ccccc1NC(=O)CN1CCN(CC(=O)Nc2ccc(OCc3ccccc3)cc2)CC1` gave D3 antag 23, TDP1 cell CPT inconclusive, DT40 TDP1 no CPT 16µM*, DRD3 agonist 9, ClpP mod -1% and IL-1B inflam inh inconclusive.
Screening O=C(Nc1ccc2c(c1)OCO2)c1cc(C2CCCCN2C(=O)c2ccc(Cl)cc2)on1 (centres undefined) returned D3 antag 5, TDP1 cell CPT 21µM*, DT40 TDP1 no CPT 21µM*, DRD3 agonist 4, ClpP mod -5% and IL-1B inflam inh -1.
Screening N#CC(C#N)=C1C(=O)N(CCN2CCOCC2)c2ccccc21 returned D3 antag 8, TDP1 cell CPT 29µM*, DT40 TDP1 no CPT inconclusive and DRD3 agonist 3.
For Cn1cccc1Cc1nnc(SCC(=O)Nc2ccccc2F)n1CCc1ccccc1 the results were D3 antag 1, TDP1 cell CPT -27%, DT40 TDP1 no CPT -24%, DRD3 agonist 3, ClpP mod 3% and IL-1B inflam inh inconclusive.
`CC1(C)C=C(c2ccc(C=O)s2)CC(C)(C)N1` gave D3 antag -13, TDP1 cell CPT 2%, DT40 TDP1 no CPT -6%, DRD3 agonist -11, ClpP mod -4% and IL-1B inflam inh -25.
For COc1ccc(NC(=O)c2cc3c(s2)CCC(C)C3)cc1S(=O)(=O)N1CCOCC1 (centres undefined) the results were D3 antag -1, TDP1 cell CPT inconclusive, DT40 TDP1 no CPT 21µM*, DRD3 agonist -9, ClpP mod -9% and IL-1B inflam inh 0.
CCOC(=O)/C(C#N)=C(\O)c1ccc(NC(=O)c2ccc([N+](=O)[O-])cc2)cc1 was read as D3 antag 41, TDP1 cell CPT -26%, DT40 TDP1 no CPT 0%, DRD3 agonist 10, ClpP mod 1% and IL-1B inflam inh 17.
COc1ccc(C2C(C#N)=C(N)N(Nc3ccccc3)C3=C2C(=O)CC(C)(C)C3)cc1C (centres undefined) was read as D3 antag inconclusive, TDP1 cell CPT -14%, DT40 TDP1 no CPT -16%, DRD3 agonist -1, ClpP mod 0% and IL-1B inflam inh inconclusive.
Screening CN1CCN(CC(=O)Nc2ccc(Oc3ccccc3)cc2)CC1 returned D3 antag -7, TDP1 cell CPT -20%, DT40 TDP1 no CPT inconclusive, DRD3 agonist -18, ClpP mod -1% and IL-1B inflam inh 2.
For COC(=O)C1=CN(c2ccc(OC)cc2)C(N)=C(C#N)C1c1ccccc1F (centres undefined) the results were D3 antag -3, TDP1 cell CPT 10µM*, DT40 TDP1 no CPT 13µM*, DRD3 agonist 8, ClpP mod 3% and IL-1B inflam inh 25.
For O=S(=O)(CCN1CCN(C(c2ccccc2)c2ccccc2)CC1)C(F)(F)F the results were D3 antag -50*, TDP1 cell CPT 7.3µM*, DT40 TDP1 no CPT 18µM*, DRD3 agonist 0, ClpP mod 0% and IL-1B inflam inh -18.
`CCOc1ccc(Nc2nc(-c3sc(N)nc3C)cs2)cc1` gave D3 antag -7, TDP1 cell CPT inconclusive, DT40 TDP1 no CPT inconclusive, DRD3 agonist 2 and IL-1B inflam inh inconclusive.
For Oc1ccc(Nc2ccnc3cc(Cl)ccc23)cc1 the results were D3 antag -25, TDP1 cell CPT inconclusive, DT40 TDP1 no CPT 21µM*, DRD3 agonist -9 and IL-1B inflam inh -74*.
Screening COc1ccc2c(CNCc3cccs3)c(C(=O)O)n(Cc3ccc(C)cc3)c2c1 returned TDP1 cell CPT -5%, DT40 TDP1 no CPT -15%, DRD3 agonist -4 and ClpP mod -4%.
For Cc1ccc(-c2noc(-c3cccnc3NCc3ccc(Cl)cc3)n2)cc1 the results were TDP1 cell CPT -9%, DT40 TDP1 no CPT -23%, DRD3 agonist 3 and ClpP mod inconclusive.
Screening Cc1ccc2cc3cc(C(=O)N4CCN(c5ccccc5)CC4)oc3nc2c1 returned TDP1 cell CPT -3%, DT40 TDP1 no CPT inconclusive, DRD3 agonist 5 and ClpP mod -6%.

Bioassay records: PubChem BioAssay, National Center for Advancing Translational Sciences (NCATS)
